HT1080 IDH1KD tx – HT-1080 IDH1 knockdown cell toxicity (counter line). Potency, µM (doses to about 46.1 µM), for inactives: at the top dose activity, negative = toxicity, usual class: cytotoxic. 360,000 tested, 2% active. AID 686971. HT-1080 IDH1 knockdown viability, ATP luminescence, 48 h;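 also: potency is read from the fitted curve at half-maximal effect; 0% = DMSO wells and -100% = cell-free medium wells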
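% activity derives from luminescence (CellTiter-Glo), normalised to DMSO and no-cell wells. HT-1080-IDH1KD cells, 750/well, had 48 h compound exposure at 37 °C.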
DT40 TDP1 CPT – DT40-hTDP1 cell growth loss with CPT | chicken DT40 Tdp1-/-;hTDP1 cells + 20 nM CPT, ATP luminescence, 48 h | Potency, µM (highest dose often 46.2 µM), for inactives: top-dose activity change, negative = growth inhibition, most hits filed as inhibitors | 420,000 tested, 12% active | AID 686979; also: potency is read from the fitted curve at half-maximal effect; nearly all actives have a fitted effect of over 55% in size
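Chicken DT40 Tdp1-/- cells stably complemented with human TDP1 were seeded at 400 cells/well in medium containing 20 nM camptothecin, exposed to pin-transferred compounds, and grown at 37 °C for at least 48 hr. Viability was read as ATP luminescence.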
DT40 TDP1 no CPT – qHTS for Inhibitors of human tyrosyl-DNA phosphodiesterase 1 (TDP1): qHTS in cells in absence of CPT; DT40 Tdp1-/- hTDP1 cells, no CPT, ATP luminescence, 48 h; Potency, µM (doses to about 46.2 µM), inactives show at the highest dose activity change, negative = growth inhibition, actives largely listed as inhibitors; 420,000 tested, 15% active; AID 686978, 2013; also: potency is read from the fitted curve at half-maximal effect; nearly all actives have a fitted effect of over 55% in size
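Growth kinetics read by CellTiter-Glo luminescence after ≥48 hr at 37 °C. Cells: DT40 Tdp1-/- stably carrying human TDP1, 400 per well, compound exposure in the absence of CPT (DMSO vehicle).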
HT1080-NT tox – kills 2HG-producing HT-1080-NT fibrosarcoma cells. 360,000 tested, 1.6% active. Potency, µM (doses to about 46.1 µM), without a hit: at the highest dose activity, negative = less viability, usual class: cytotoxic. AID 686970. HT-1080-NT fibrosarcoma viability, CellTiter-Glo ATP luminescence, 48 h;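 also: NT is the 2HG producing partner of a matched IDH1 knockdown line; potency is read from the fitted curve at half-maximal effect; 0% = DMSO-treated cells and -100% = media-only wells without cells; nearly all actives have a fitted effect of over 55% in size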
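Compounds were tested in concentration-response format on HT-1080-NT cells for 48 hours at 37 degrees C. Cell viability came from CellTiter-Glo luminescence; curves were classified by r2, response magnitude and activity.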
IL-1B inflam inh – blocks inflammasome-driven IL-1 beta release; THP-1 LPS/ATP IL-1B secretion, AlphaLISA, 16 h; stronger effect = lower value; activity change, % at 57.5 µM; 360,000 tested, 4.7% active; AID 743279; in the data active = activity change below about -50%; inconclusive = mostly about -30% to -49%
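Secreted IL-1B measured by AlphaLISA bead assay after 16 h compound exposure of THP-1 cells; compounds (final up to 57.5 uM) added 1 h before LPS (250 ng/mL) and ATP (1.25 mM) stimulation; lower signal means less secretion.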
The depositor's hits bear a star; ? = inconclusive; / = no result given; [ ] = another dose, or the depositor's remark. The list is not random: actives were taken first. Their share in the collection is about 19%. Unless noted, calls follow the shape of the dose curve; as a rule, active = well fitted curve in the direction sought with a large enough effect; inconclusive = small, poorly fitted or top-dose-only effect, or another doubt; inactive = no such curve, though single readings can be large; an effect the other way counts as inactive or inconclusive. Unless noted, % is scaled to controls: 0 for no effect and ±100 for the full control effect.

SMILES | HT1080 IDH1KD tx | DT40 TDP1 CPT | DT40 TDP1 no CPT | HT1080-NT tox | IL-1B inflam inh
Cc1cc(C)c(S(=O)(=O)NC(CC(=O)O)c2cccc([N+](=O)[O-])c2)c(C)c1 (configuration not stated) | -5% | 1% | -19% | -4% | 12
CC1(C(=O)Nc2cccc3ccccc23)CCN1C(=O)C1(c2ccccc2)CCCC1 (configuration not stated) | -19% | ? | 18µM* | -4% | 18
CNNC(=S)Nc1cccc(C(F)(F)F)c1 | 5% | 1% | 1% | 4% | 0
CC(C)C[C@@H](CN1CCC[C@@H]1CN1C(=S)NC[C@@H]1Cc1ccccc1)N1C[C@H](Cc2ccc(O)cc2)N(CC2CCCCCC2)C1=S | 18µM* | 13µM* | 18µM* | ? | -15
COc1ccc(NC(=O)CSCC(=O)Nc2ccccc2N2CCCC2)cc1 | -12% | -21% | -25% | -9% | 6
O=C(Nc1ccc2oc(-c3cccnc3)nc2c1)c1ccco1 | 1% | -14% | -24% | 10% | ?
COC(=O)c1cc(=O)n(-c2ccccc2)c(=Nc2ccccc2)s1 | ? | ? | 23µM* | ? | -58*
O=C(Nc1cccc(C(F)(F)F)c1)C1CCN(S(=O)(=O)c2cccnc2)CC1 | -3% | ? | 21µM* | -1% | 9
Cc1cccc2sc(N(Cc3cccnc3)C(=O)CCS(=O)(=O)c3ccccc3)nc12 | / | 2.9µM* | 3.3µM* | / | /
CCC(Sc1nncn2c1cc1sccc12)C(=O)Nc1cccc(OC)c1 (configuration not stated) | / | ? | 23µM* | / | /
O=C(Cn1cnc2scc(-c3ccc(Br)cc3)c2c1=O)N1CCOCC1 | -3% | -17% | -1% | -6% | -27
COc1cccc(NC(=O)CSC2=Nc3ccccc3C3=NC(CC(=O)NCc4cccs4)C(=O)N23)c1 (configuration not stated) | / | 10µM* | ? | / | /
CN(C)c1ccc(/C=C(\C#N)c2ccccn2)cc1 | ? | -28% | 23µM* | ? | -10
CCOc1ccccc1/C=N/N1CCN(Cc2ccccc2)CC1 | 4% | -10% | -5% | -2% | -4
O=C1c2ccccc2C(=O)N1C/C=C/c1ccccc1 | -1% | 5% | 4% | 1% | -23
CCN(CC)CCSc1nc2ccccc2n1Cc1ccccc1 | -9% | ? | 16µM* | -10% | -18
CC(C)(C)C1C/C(=C/c2ccccn2)C(=O)/C(=C/c2ccccn2)C1 (configuration not stated) | 0.65µM* | 0.92µM* | 0.52µM* | 0.73µM* | -93*
CCNc1ccc(S(=O)(=O)N(C)C)cc1NCC(=O)Nc1ccc(F)c(Cl)c1 | 1% | 12µM* | 21µM* | -8% | -8
O=C(N1CCCCC1)C1(S(=O)(=O)c2ccccc2)CC=CC1 | 18% | 21µM* | 8.2µM* | 15% | 16
COC(=O)C1=C(C)N(c2cc(Cl)cc(Cl)c2)C(=O)C1 | ? | 7.3µM* | 8.2µM* | 21µM* | -27
OC(CNCc1ccc(Cl)cc1)COc1ccccc1 (configuration not stated) | -1% | ? | ? | -13% | -7
O=[N+]([O-])/C=C\c1ccc(N2CCCC2)c(F)c1 | 3.3µM* | 7.3µM* | 2.6µM* | ? | -55*
N#Cc1ccccc1NC(=O)CN1C(=O)NC(Cc2c[nH]c3ccccc23)C1=O (configuration not stated) | -2% | -16% | -11% | -4% | 18
O=C(COc1ccccc1Br)N1CCN(C(=O)c2ccco2)CC1 | 9% | ? | 18% | 15% | -17
Cc1ccc(S(=O)(=O)CCC(=O)c2ccc(O)cc2O)cc1 | 3% | 1.8µM* | 1.2µM* | -4% | -8
Cc1ccc2oc(=O)n(CCCOc3ccccc3C)c2c1 | 17% | 6% | -19% | 2% | 5
Cn1c(CNC(=O)CNC(=O)c2cccc(F)c2)cc(=O)n(C)c1=O | 6% | 6% | 1% | 21% | 4
CCCCOc1ccc(S(=O)(=O)Nc2ccc(-c3ccc(N4CCCCCC4)nn3)cc2)cc1 | / | 13µM* | ? | / | /
c1ccc(Nc2ccccn2)cc1 | 16% | ? | 26µM* | 17% | -16

Source: PubChem BioAssay
